The whole screen tested about 39,000 compounds, of which about 3,300 (8.5%) were called active. Only a selection was taken, and actives are over-represented in it overall.

This test concerns HepG2. Kind of test: cytotoxicity call (relative viability < 0.9). The settings on record: 10 µM.
Regarding `Nc1no[n+]([O-])c1-c1ccccc1`, the cytotoxicity call is “inactive”.
With `C[C@@H]1CCCCO[C@H](CN(C)C(=O)c2ccccc2)[C@H](C)CN([C@@H](C)CO)C(=O)c2cc(NC(=O)Nc3ccc(C(F)(F)F)cc3)ccc2O1`, the cytotoxicity call was “active”.
Next, `CCC/C=C1\OC(=O)c2ccccc21`: “inactive”.
Regarding `O=C(Nc1ccc(-c2nc3cc(NC(=O)c4ccccc4Cl)ccc3o2)cc1)c1ccccc1Cl`, the cytotoxicity call was “active”.
Next, `C[C@H]1CN([C@@H](C)CO)C(=O)Cc2cc(NC(=O)c3ccncc3)ccc2O[C@@H]1CN(C)Cc1ccc(-c2ccccc2)cc1`: “inactive”; `Cc1ccc(S(=O)(=O)N(C)C[C@@H]2Oc3c(NC(=O)C4CCOCC4)cccc3C(=O)N([C@@H](C)CO)C[C@@H]2C)cc1`: “inactive”.
Regarding `C[C@@H]1CCCCO[C@@H](CN(C)S(C)(=O)=O)[C@@H](C)CN([C@@H](C)CO)C(=O)c2cc(N(C)C)ccc2O1`, the cytotoxicity call was “inactive”.
Take `Cc1noc(C)c1NC(=O)Nc1ccc2c(c1)C(=O)N([C@H](C)CO)C[C@@H](C)[C@H](CN(C)Cc1ccc(C(F)(F)F)cc1)OCCCC[C@@H](C)O2`: the cytotoxicity call was “inactive”.
The entry for `CO[C@H]1O[C@H](CO)[C@@H](OC(=O)Nc2cccc(F)c2)[C@H](OC(=O)Nc2ccccc2-c2ccccc2)[C@@H]1OC(=O)Nc1ccccc1-c1ccccc1` is “inactive”.
`CC(C)NC(=O)Nc1ccc2c(c1)C(=O)N([C@H](C)CO)C[C@@H](C)[C@@H](CN(C)Cc1ccc(C(F)(F)F)cc1)OCCCC[C@@H](C)O2`: the cytotoxicity call is “inactive”.
With `Cc1ccc(S(=O)(=O)Nc2ccc3c(c2)CC(=O)N([C@H](C)CO)C[C@H](C)[C@H](CN(C)Cc2ccc(Cl)c(Cl)c2)O3)cc1`, the cytotoxicity call is “active”.
With `COCCNC(=O)C[C@H]1CC[C@H]2[C@@H](COC[C@H](O)CN2C(=O)Nc2ccccc2OC)O1`, the cytotoxicity call is “inactive”.
Take `O=C(c1cccnc1)N1CCOCC1`: the cytotoxicity call is “active”.
Regarding `C[C@H](CO)N1C[C@H](C)[C@@H](CN(C)C(=O)Nc2ccc3c(c2)OCO3)Oc2ncc(-c3cncnc3)cc2C1=O`, the cytotoxicity call was “active”.
On to `O=C(C[C@H]1CC[C@@H]2[C@H](COC[C@H](O)CN2C(=O)Nc2ccc(F)cc2)O1)NCCCN1CCOCC1`, for which the cytotoxicity call is “inactive”.
Regarding `CC(C)CC#Cc1cnc2c(c1)C(=O)N([C@H](C)CO)C[C@@H](C)[C@@H](CN(C)S(=O)(=O)c1ccccc1)O2`, the cytotoxicity call is “inactive”.
The entry for `C[C@@H]1CN([C@H](C)CO)C(=O)Cc2cc(NC(=O)CCC(F)(F)F)ccc2O[C@H]1CN(C)S(=O)(=O)c1cccs1` is “inactive”; for `CC(C)NC(=O)N(C)C[C@H]1Oc2ccc(NC(=O)CCC(F)(F)F)cc2CC(=O)N([C@@H](C)CO)C[C@@H]1C` it is “active”.
Take `C[C@H]1CN([C@@H](C)CO)C(=O)c2cc(NC(=O)CCCCCC(=O)Nc3ccccc3N)ccc2O[C@@H]1CN(C)C(=O)Nc1ccc(F)cc1`: the cytotoxicity call was “inactive”.
Consider `CC(C)NC(=O)N(C)C[C@@H]1Oc2c(NS(=O)(=O)c3ccc(F)cc3)cccc2C(=O)N([C@H](C)CO)C[C@@H]1C`, for which the cytotoxicity call is “inactive”.
As to `C[C@H]1CN([C@@H](C)CO)C(=O)c2cccc(NS(=O)(=O)c3ccc(Cl)cc3)c2O[C@@H]1CN(C)Cc1ccc(C(=O)Nc2ccccc2N)cc1`, the cytotoxicity call was “inactive”.
The entry for `COC(=O)[C@@H](Cc1ccccc1)N[C@H](/C=C/C1CC1)[C@@H](O)CCn1cc(-c2ccc(C(=O)NO)s2)nn1` is “active”.
The entry for `COc1ccc(CNC(=O)C[C@H]2C[C@H]3c4cc(NC(=O)NC5CCCC5)ccc4O[C@H]3[C@H](CO)O2)cc1` is “inactive”.
On to `OC[C@@H](O)CN1CCN(c2ccccc2)CC1`, for which the cytotoxicity call is “inactive”.
On to `C[C@H](CO)N1C[C@H](C)[C@H](CN(C)C(=O)Nc2ccc(C(F)(F)F)cc2)Oc2c(NC(=O)C3CCCCC3)cccc2C1=O`, for which the cytotoxicity call was “active”.
In the case of `C[C@H](CO)N1C[C@H](C)[C@@H](CN(C)C(=O)C2CCCCC2)OCCCC[C@H](C)Oc2ccc(NC(=O)Nc3ccc(C(F)(F)F)cc3)cc2C1=O`, the cytotoxicity call was “inactive”.
Take `COc1ccc(S(=O)(=O)Nc2ccc3c(c2)C(=O)N([C@H](C)CO)C[C@@H](C)[C@@H](CN(C)S(=O)(=O)c2ccc(Cl)cc2)OCCCC[C@@H](C)O3)cc1`: the cytotoxicity call was “inactive”.
Regarding `NCCCCCCNC(=O)[C@H]1C[C@H]2C(=O)N[C@@H](Cc3ccccc3)C(=O)N2[C@H]1c1cccc(OCCO)c1`, the cytotoxicity call is “inactive”.
The entry for `CCCN1C[C@@H](C)[C@H](OC)CN(C)C(=O)c2cc(NS(=O)(=O)c3cn(C)cn3)ccc2OC[C@@H]1C` is “inactive”; for `C=CCC[C@H](Cc1ccc(F)cc1)C(=O)O[C@@H](CNC(=O)[C@@H](CC=C)CC(=O)N(CCO)Cc1ccccc1)c1ccccc1` it is “active”.
As for `C[C@@H]1CN([C@H](C)CO)C(=O)Cc2cc(NS(=O)(=O)c3ccccc3)ccc2O[C@@H]1CN(C)Cc1ccc(-c2ccccc2)cc1`, the cytotoxicity call was “inactive”.
On to `C[C@@H]1CN([C@H](C)CO)C(=O)c2cc(NC(=O)Cn3cnnn3)ccc2O[C@H]1CN(C)C(=O)Nc1cccc2ccccc12`, for which the cytotoxicity call was “active”.
For `C[C@@H]1CN([C@@H](C)CO)C(=O)c2cc(NC(=O)Nc3cccc4ccccc34)ccc2O[C@@H]1CN(C)CC1CCCCC1`, the cytotoxicity call is “inactive”.
Regarding `C[C@@H]1CN([C@H](C)CO)C(=O)CCCn2nncc2CO[C@H]1CN(C)S(=O)(=O)c1ccc(Oc2ccccc2)cc1`, the cytotoxicity call was “inactive”.
Next, `CCCNC(=O)N[C@H]1C=C[C@@H](CC(=O)N2CCN(C)CC2)O[C@@H]1CO`: “inactive”; `Cc1noc(C)c1NC(=O)Nc1ccc2c(c1)C(=O)N([C@H](C)CO)C[C@@H](C)[C@H](CN(C)C(=O)Nc1ccc(C(F)(F)F)cc1)OCCCC[C@H](C)O2`: “inactive”.
For the molecule `C[C@@H]1CCCCO[C@@H](CN(C)C(=O)c2ccncc2)[C@H](C)CN([C@H](C)CO)C(=O)c2cc(NC(=O)NC3CCCCC3)ccc2O1`, the cytotoxicity call was “inactive”.
Turning to `C[C@@H]1CN([C@@H](C)CO)S(=O)(=O)c2ccc(C3=CCCC3)cc2O[C@@H]1CN(C)C(=O)C1CCOCC1`, the cytotoxicity call is “inactive”.
With `CC(C)(C)c1cc(CN)n[nH]1`, the cytotoxicity call was “inactive”.
For the molecule `C[C@@H]1CN([C@@H](C)CO)C(=O)c2cccc(NC(=O)Nc3ccc4c(c3)OCO4)c2O[C@@H]1CN(C)Cc1ccc(Cl)c(Cl)c1`, the cytotoxicity call was “inactive”.
The entry for `Cc1noc(C)c1NC(=O)Nc1ccc2c(c1)C(=O)N([C@@H](C)CO)C[C@@H](C)[C@@H](CN(C)C(=O)Nc1cccc3ccccc13)O2` is “inactive”; for `C[C@@H]1CCCCO[C@@H](CN(C)CC2CC2)[C@H](C)CN([C@@H](C)CO)C(=O)c2cc(NC(=O)CCC(F)(F)F)ccc2O1` it is “inactive”; for `C[C@H](CO)N1C[C@H](C)[C@@H](CN(C)Cc2ccc(C(F)(F)F)cc2)Oc2ccc(NC(=O)Nc3cccc4ccccc34)cc2CC1=O` it is “inactive”.
Next, `N[C@@H](Cc1ccc2nonc2c1)C(=O)O`: “inactive”; `C[C@H](CO)N1C[C@H](C)[C@H](CN(C)S(=O)(=O)c2cccs2)Oc2ccc(NC(=O)Cn3cnnn3)cc2C1=O`: “inactive”; `C[C@@H]1CN([C@@H](C)CO)C(=O)Cc2cc(NC(=O)CCCCCC(=O)Nc3ccccc3N)ccc2O[C@H]1CN(C)S(C)(=O)=O`: “inactive”.
`C[C@@H]1CN([C@@H](C)CO)C(=O)c2cc(NC(=O)Nc3ccccc3)ccc2O[C@@H](C)CCCCO[C@@H]1CN(C)C(=O)Nc1cccc2ccccc12`: the cytotoxicity call is “inactive”.

The values above are taken from the antibiotic and cytotoxicity screens of Wong et al. (2023).
